In the supplement of paper PMC9262897, “Low-cost anti-mycobacterial drug discovery using engineered E. coli” (Nature Communications, 2022):
Structures can show the parent of a compound that is named as a salt. ± gives the standard deviation of the averaged measurements.

Key:
Assay in all cases: growth (OD600 after 10 h); higher = more growth (less inhibition)
[1] = test system: E. coli TESEC Alr+ wild-type control; conditions: compound 0.1 mM; raw OD600 reference: median of DMSO wells 0.241, cell-free background 0.041
Description: (§1)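 TESEC Mtb Alr E. coli, or the Alr+ wild-type control, in 384-well plates with Prestwick library compounds at 0.1 mM and 1% DMSO, across arabinose induction levels of 1E3 to 1E7 nM. Growth is read as OD600 after 10 h at 37 °C in triplicate biological replicates.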

E. coli TESEC Mtb Alr [2] = conditions: compound 0.1 mM
Description: as §1

E. coli TESEC Mtb Asd = conditions: compound 0.1 mM
Description: (§2)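 TESEC E. coli strains in which the native enzyme is deleted and replaced by arabinose-inducible Mtb Asd, DapB, CysH or TrpD, each grown in its selective medium. Strains were screened against the Prestwick library at 0.1 mM and 1% DMSO in 384-well format at low and high arabinose induction. Growth is read as OD600 after 10 h in triplicate.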

E. coli TESEC Mtb DapB = conditions: compound 0.1 mM
Description: as §2

[3] = test system: E. coli TESEC Alr+ wild-type control; conditions: compound 0.1 mM; raw OD600 reference: median of DMSO wells 0.49, cell-free background 0.052
Description: (§3)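 TESEC Mtb Alr E. coli (ΔaraC ΔtolC ΔentC Δalr ΔdadX, arabinose-inducible Mtb Alr) or the Alr+ wild-type control strain, grown in defined M9-fructose medium without D-alanine in 96-well plates with Prestwick library compounds at 0.1 mM and 1% DMSO. Low Alr induction is 0.1 µM arabinose and high induction is 10 mM arabinose.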

E. coli TESEC Mtb Alr [4] = conditions: compound 0.1 mM; remark: listed apart in the source
Description: as §3

[5] = arabinose 1000 nM, raw OD600 reference: median of DMSO wells 0.294, cell-free background 0.041
[6] = arabinose 10000 nM, raw OD600 reference: median of DMSO wells 0.264, cell-free background 0.041
[7] = arabinose 100000 nM, raw OD600 reference: median of DMSO wells 0.201, cell-free background 0.041
[8] = arabinose 1000000 nM, raw OD600 reference: median of DMSO wells 0.193, cell-free background 0.041
[9] = arabinose 10000000 nM, raw OD600 reference: median of DMSO wells 0.146, cell-free background 0.041
[10] = arabinose induction (level): High, raw OD600 reference: median of DMSO wells 0.331, cell-free background 0.041
[11] = arabinose induction (level): Low, raw OD600 reference: median of DMSO wells 0.417, cell-free background 0.041
[12] = arabinose induction (level): High, raw OD600 reference: median of DMSO wells […], cell-free background 0.041
[13] = arabinose induction (level): Low, raw OD600 reference: median of DMSO wells 0.227, cell-free background 0.041
[14] = arabinose 100 nM, raw OD600 reference: median of DMSO wells 0.413, cell-free background 0.052
[15] = arabinose 10000000 nM, raw OD600 reference: median of DMSO wells […], cell-free background 0.052

SMILES	growth [1]	growth (E. coli TESEC Mtb Alr [2]; [5])	growth (E. coli TESEC Mtb Alr [2]; [6])	growth (E. coli TESEC Mtb Alr [2]; [7])	growth (E. coli TESEC Mtb Alr [2]; [8])	growth (E. coli TESEC Mtb Alr [2]; [9])	growth (E. coli TESEC Mtb Asd; [10])	growth (E. coli TESEC Mtb Asd; [11])	growth (E. coli TESEC Mtb DapB; [12])	growth (E. coli TESEC Mtb DapB; [13])	growth [3]	growth (E. coli TESEC Mtb Alr [4]; [14])	growth (E. coli TESEC Mtb Alr [4]; [15])
CC(=O)N[C@@H](CS)C(=O)O [Acetylcysteine]	0.2422 ± 0.0011	0.298 ± 0.0096	0.2731 ± 0.0017	0.203 ± 0.019	0.21 ± 0.012	0.142 ± 0.0051	0.437 ± 0.059	0.393 ± 0.017	0.196 ± 0.014	0.232 ± 0.053	0.475 ± 0.06	0.4122 ± 0.0033	0.344 ± 0.0049
C[C@H]1C[C@H]2[C@@H]3CCC4=CC(=O)C=C[C@]4(C)[C@@]3(F)[C@@H](O)C[C@]2(C)[C@@]1(O)C(=O)CO [Betamethasone]	0.184 ± 0.0078	0.231 ± 0.031	0.256 ± 0.002	0.154 ± 0.0079	0.134 ± 0.0038	0.131 ± 0.0027	0.273 ± 0.096	0.36 ± 0.054	0.198 ± 0.033	0.211 ± 0.064	0.552 ± 0.02	0.406 ± 0.0084	0.257 ± 0.0044
Nc1ncn(C2OC(CO)C(O)C2O)c(=O)n1 (stereo unspecified) [Azacytidine-5]	0.093 ± 0.0029	0.106 ± 0.0065	0.0449 ± 0.0005	0.113 ± 0.0011	0.0465 ± 0.00069	0.0822 ± 0.0002	0.125 ± 0.0088	0.192 ± 0.065	0.199 ± 0.03	0.193 ± 0.027	0.4795 ± 0.0037	0.385 ± 0.022	0.066 ± 0.0049
CC1=C(/C=C/C(C)=C/C=C/C(C)=C\C(=O)O)C(C)(C)CCC1 [Isotretinoin]	0.245 ± 0.0032	0.274 ± 0.016	0.24 ± 0.0073	0.218 ± 0.012	0.11 ± 0.0034	0.15 ± 0.004	0.328 ± 0.098	0.365 ± 0.073	0.185 ± 0.018	0.195 ± 0.014	0.425 ± 0.028	0.438 ± 0.0094	0.251 ± 0.014
Clc1ccc2nsnc2c1NC1=NCCN1 [Tizanidine HCl]	0.245 ± 0.011	0.287 ± 0.017	0.262 ± 0.00087	0.193 ± 0.028	0.185 ± 0.0059	0.142 ± 0.0064	0.248 ± 0.011	0.383 ± 0.057	0.216 ± 0.032	0.222 ± 0.022	0.623 ± 0.019	0.401 ± 0.0081	0.325 ± 0.015
CCOC(=O)C1=C(C)NC(C)=C(C(=O)OC)C1c1cccc([N+](=O)[O-])c1 (stereo unspecified) [Nitrendipine]	0.173 ± 0.013	0.224 ± 0.01	0.0536 ± 0.0045	0.165 ± 0.0036	0.0556 ± 0.00083	0.15 ± 0.0073	0.246 ± 0.036	0.4531 ± 0.0035	0.217 ± 0.016	0.215 ± 0.0092	0.557 ± 0.015	0.412 ± 0.017	0.221 ± 0.13
CCCNCC(O)COc1ccccc1C(=O)CCc1ccccc1 (stereo unspecified) [Propafenone hydrochloride]	0.201 ± 0.0092	0.241 ± 0.019	0.281 ± 0.012	0.176 ± 0.015	0.124 ± 0.0027	0.155 ± 0.006	0.144 ± 0.007	0.345 ± 0.02	0.173 ± 0.01	0.185 ± 0.015	0.452 ± 0.022	0.412 ± 0.009	0.285 ± 0.0058
CCC(C)n1ncn(-c2ccc(N3CCN(c4ccc(OCC5COC(Cn6cncn6)(c6ccc(Cl)cc6Cl)O5)cc4)CC3)cc2)c1=O (stereo unspecified) [Itraconazole]	0.25 ± 0.006	0.321 ± 0.01	0.258 ± 0.0035	0.251 ± 0.012	0.171 ± 0.017	0.148 ± 0.005	0.421 ± 0.0098	0.462 ± 0.049	0.182 ± 0.035	0.217 ± 0.017	0.44 ± 0.018	0.441 ± 0.027	0.368 ± 0.015
OC(CCN1CCCCC1)(c1ccccc1)C1CC2C=CC1C2 (stereo unspecified) [Biperiden hydrochloride]	0.23 ± 0.031	0.284 ± 0.0095	0.275 ± 0.0046	0.226 ± 0.03	0.155 ± 0.0033	0.154 ± 0.0039	0.194 ± 0.045	0.38 ± 0.094	0.159 ± 0.012	0.174 ± 0.016	0.509 ± 0.062	0.415 ± 0.011	0.359 ± 0.035
CN(C)CC/C=C1/c2ccccc2COc2ccc(CC(=O)O)cc21 [Olopatadine hydrochloride]	0.2304 ± 0.0017	0.281 ± 0.0096	0.276 ± 0.0029	0.179 ± 0.014	0.231 ± 0.013	0.126 ± 0.0042	0.256 ± 0.056	0.328 ± 0.089	0.198 ± 0.011	0.233 ± 0.015	0.589 ± 0.097	0.425 ± 0.0062	0.361 ± 0.013
CC(COc1ccccc1)NC(C)C(O)c1ccc(O)cc1 (stereo unspecified) [Isoxsuprine hydrochloride]	0.224 ± 0.0098	0.29 ± 0.014	0.256 ± 0.003	0.183 ± 0.011	0.156 ± 0.0029	0.157 ± 0.0078	0.25 ± 0.081	0.402 ± 0.079	0.202 ± 0.042	0.271 ± 0.028	0.5 ± 0.066	0.413 ± 0.0062	0.34 ± 0.02
COc1ccc(C(Cl)=C(c2ccc(OC)cc2)c2ccc(OC)cc2)cc1 [Chlorotrianisene]	0.242 ± 0.0055	0.306 ± 0.018	0.2565 ± 0.0023	0.189 ± 0.013	0.208 ± 0.013	0.168 ± 0.049	0.281 ± 0.037	0.264 ± 0.019	0.232 ± 0.016	0.267 ± 0.0015	0.469 ± 0.025	0.443 ± 0.02	0.407 ± 0.019
